# The campaign covered roughly 400,000 compounds. About 1,900 (0.47%) were called active. Inconclusive results (about 14%) are left out. The rule behind the calls is not given here. The entries come from a sample that favours actives as a whole.
# Target: Ataxin-2 (Homo sapiens) (UniProt Q99700)
# Experiment: qHTS for Inhibitors of ATXN expression.
# Assay type: functional
# Chain of Ataxin-2 (Homo sapiens) (Q99700 whole entry): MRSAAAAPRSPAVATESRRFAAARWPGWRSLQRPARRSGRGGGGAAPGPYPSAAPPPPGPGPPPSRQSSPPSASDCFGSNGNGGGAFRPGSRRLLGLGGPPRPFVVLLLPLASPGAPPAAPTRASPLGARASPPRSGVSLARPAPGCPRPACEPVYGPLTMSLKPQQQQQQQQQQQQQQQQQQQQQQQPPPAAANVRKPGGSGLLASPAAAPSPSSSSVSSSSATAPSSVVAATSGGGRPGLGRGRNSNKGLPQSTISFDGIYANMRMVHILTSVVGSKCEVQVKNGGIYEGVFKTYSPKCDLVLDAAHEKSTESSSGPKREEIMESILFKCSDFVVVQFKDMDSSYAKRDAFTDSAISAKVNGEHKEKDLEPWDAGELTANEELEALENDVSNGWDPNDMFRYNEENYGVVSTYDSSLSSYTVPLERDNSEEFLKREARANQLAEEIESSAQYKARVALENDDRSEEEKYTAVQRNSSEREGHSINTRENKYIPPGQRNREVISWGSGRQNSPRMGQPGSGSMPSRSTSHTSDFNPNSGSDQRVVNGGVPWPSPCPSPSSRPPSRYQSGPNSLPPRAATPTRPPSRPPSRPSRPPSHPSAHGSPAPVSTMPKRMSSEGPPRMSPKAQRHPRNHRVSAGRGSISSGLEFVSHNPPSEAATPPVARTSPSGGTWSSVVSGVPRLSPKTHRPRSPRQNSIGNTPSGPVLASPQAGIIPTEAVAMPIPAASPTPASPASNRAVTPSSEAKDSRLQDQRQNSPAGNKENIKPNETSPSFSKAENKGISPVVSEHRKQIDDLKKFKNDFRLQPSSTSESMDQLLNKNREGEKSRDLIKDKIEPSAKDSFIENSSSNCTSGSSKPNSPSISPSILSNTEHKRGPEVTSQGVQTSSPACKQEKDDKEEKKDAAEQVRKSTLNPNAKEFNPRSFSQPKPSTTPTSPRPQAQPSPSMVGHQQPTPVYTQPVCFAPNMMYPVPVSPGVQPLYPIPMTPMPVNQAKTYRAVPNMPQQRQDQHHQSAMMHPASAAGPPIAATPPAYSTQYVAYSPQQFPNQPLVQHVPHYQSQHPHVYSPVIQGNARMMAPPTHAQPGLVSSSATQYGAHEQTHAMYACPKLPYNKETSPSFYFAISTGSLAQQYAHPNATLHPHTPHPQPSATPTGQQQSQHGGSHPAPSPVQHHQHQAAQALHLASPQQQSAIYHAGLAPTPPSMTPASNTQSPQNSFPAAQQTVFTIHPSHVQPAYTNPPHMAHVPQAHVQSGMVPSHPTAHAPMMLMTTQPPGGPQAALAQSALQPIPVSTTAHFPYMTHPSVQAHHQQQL
row,Structure (SMILES),Potency
1,CCCN1CCc2cccc3c2[C@H]1Cc1ccc(O)c(O)c1-3,35.5 µM (active)
2,COc1ccccc1OCCCn1cc(C=O)c2ccccc21,inactive
3,O=C(Cc1cc(=O)oc2cc(O)ccc12)NN=Cc1ccc(N(CCCl)CCCl)cc1,inactive
4,NS(=O)(=O)c1ccc(NC=C2C(=O)N(C3CCCCC3)C(=O)N(C3CCCCC3)C2=O)cc1,39.8 µM (active)
5,COc1ccc(CC(N)c2csc(NC(=O)Nc3ccccc3Oc3ccccc3)n2)cc1 (stereo unspecified),39.8 µM (active)
6,CCCCn1c(NC(=O)c2ccco2)c(C(=O)OCC)c2nc3ccccc3nc21,inactive
7,O=C1NC(=O)N(CCc2ccccc2)C(=O)/C1=C\NN1CCOCC1,inactive
8,CN(Cc1ccc(OC(F)F)cc1)Cc1nc(O)c2cc(Br)cc(Br)c2n1,inactive
9,CCOP(=O)(OCC)c1nc(-c2ccc(F)cc2)oc1NCc1ccccc1,inactive
10,CCOCCSc1nc2c(c(-c3cccs3)c1C#N)CC/C2=C/c1cccs1,inactive
11,COc1ccc(Br)cc1CNCCc1cccc(Cl)c1,inactive
12,O=c1ccc2cc(O[C@@H]3O[C@H](CO)[C@@H](O)[C@H](O)[C@H]3O)c(O)cc2o1,inactive
13,C=CC[N+]1(C)C2CCC1CC(O)C2 (stereo unspecified),inactive
14,CCCCNC(=O)c1c(N)n(CCCOC)c2nc3ccccc3nc12,inactive
15,COc1cccc(-c2nc3cc4c(cc3cc2CN(C(=O)c2cccs2)C2CC2)CCC4)c1OC,35.5 µM (active)
16,O=C(CN1C(=O)CN=C(c2ccccc2)c2ccccc21)Nc1cccc(C(F)(F)F)c1,31.6 µM (active)
17,COc1ccc(C2CC(c3cccs3)=NN2c2nc(C)c(C(C)=O)s2)cc1OC (stereo unspecified),inactive
18,ClCCN(CCCl)c1ccc(-n2cnc3c(Cl)ncnc32)cc1,35.5 µM (active)
19,ClCCN(CCCl)c1ccc(C=Cc2ccncn2)cc1,inactive
20,COc1cccc(C(c2nnnn2-c2ccc3c(c2)OCCO3)N2CCC3(CC2)C(=O)NCN3c2ccccc2)c1OC (stereo unspecified),39.8 µM (active)
21,O=[N+]([O-])/C=C/c1c(Cl)cccc1Cl,4.74 µM (active)
22,O=C1NCN(c2ccccc2)C12CCN(C(c1cccs1)c1nnnn1Cc1ccccc1)CC2 (stereo unspecified),39.8 µM (active)
23,O=C(Cn1c(NCCCl)nc2ccccc21)c1ccc(Br)cc1,inactive
24,COc1ccc(C[C@@H]2NC[C@H](O)[C@@H]2OC(C)=O)cc1,0.0891 µM (active)
25,Cc1cc(/C=C2\C(=O)NC(=O)N(Cc3ccccc3Cl)C2=O)c(C)n1-c1ccc(C(=O)O)cc1,inactive
26,Fc1ccc(C2=CCN(C(c3cccs3)c3nnnn3CCc3ccccc3)CC2)cc1 (stereo unspecified),39.8 µM (active)

# — ChEMBL document CHEMBL1201862, “PubChem BioAssay data set” (2004)
